Screening data as filed in PubChem BioAssay.
Only some compounds are listed: those with a hit (about 3.4% of all), similar ones and a draw of the others.
NF-kB neuron act – activators of NF-kB expression in neurons, primary screen, cell-based, HTS; human neuronal cells, NF-kB reporter expression; stronger effect = higher value; fold change at 12.5 µM; 1.6% of 190,000 active; in the data active = fold change above about 3.3
ssDAF12 agonist – S. stercoralis DAF-12 nuclear receptor activators, primary screen, cell-based, luminescence, HEK293, GRIP1 co-expression, lit1-tk-luc. Nuclear hormone receptor DAF-12 (Strongyloides stercoralis). HEK293 ssDAF-12/GRIP1 lit1-tk-luc reporter; % of 3 µM dafachronic acid response. activation, % at 6.8 µM. 1% of 370,000 active. AID 652126, 2013;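 active = activation above the mean over all tested compounds plus 3 SD, cut at about 0.9% in these data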
hcDAF-12 act – H. contortus DAF-12 nuclear receptor activators, primary screen, cell-based, luminescence, HEK293, lit1-tk-luc reporter. 1.4% of 370,000 active. activation, % at 6.8 µM. AID 652067, 2013. HEK293 hcDAF-12 lit1-tk-luc reporter; 0% DMSO, 100% Δ7-dafachronic acid;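 active = activation above the mean of all tested compounds plus 3 SD, cut at about 5.5% in these data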
hgDAF12 agonist – H. glycines DAF-12 receptor agonists, primary screen, cell-based, luminescence, HEK293, GAL4 fusion, UAS-luciferase. HEK293 GAL4-hgDAF12 UAS-luciferase reporter, agonist luminescence; normalized to butyrate control. AID 687014, 2013. activation, % at 6.8 µM. Nuclear hormone receptor DAF-12 (Heterodera glycines), GAL4 fusion. 1.8% of 370,000 active;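 active = activation above a cutoff set at the mean of all screened compounds plus 3 SD, cut at about 10% in these data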
APP 5'UTR act – activators of APP 5'UTR luciferase reporter, primary screen, SH-SY5Y cells; SH-SY5Y APP 5'UTR luciferase reporter, luminescence; zero percent = DMSO vehicle wells; activation, % at 2 µM; 1% of 190,000 active;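 active = activation above a set limit, based on mean plus 3 SD of controls, cut at about 140% in these data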
hgDAF12 conf – H. glycines DAF-12 receptor agonists, confirmation, cell-based, luminescence, HEK293, GAL4-LBD fusion; AID 743050, 2013; shares compounds with hgDAF12 agonist; 80% of 3,300 active; activation, % at 6.8 µM; HEK293 GAL4-hgDAF12 luciferase reporter, agonist mode; percent of butyrate response;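 active = mean activation over triplicate wells above the hit cutoff derived from the earlier primary screen, cut at about 11% in these data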
LXR ag 2 – LXR agonists, Gal4 luciferase reporter, confirmation, counter-screen for hgDAF-12 agonist project, cell-based, luminescence, HEK293, H. glycines campaign. shares compounds with hgDAF12 agonist. 24 h. activation, % at 6.8 µM. 3,300 tested, under 10 active. AID 743051, 2013;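 active = mean activation of the triplicate above a set limit carried over from the primary screen, none filed active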
Target sequence (P55055 whole entry, looked up, the tested form may be a part): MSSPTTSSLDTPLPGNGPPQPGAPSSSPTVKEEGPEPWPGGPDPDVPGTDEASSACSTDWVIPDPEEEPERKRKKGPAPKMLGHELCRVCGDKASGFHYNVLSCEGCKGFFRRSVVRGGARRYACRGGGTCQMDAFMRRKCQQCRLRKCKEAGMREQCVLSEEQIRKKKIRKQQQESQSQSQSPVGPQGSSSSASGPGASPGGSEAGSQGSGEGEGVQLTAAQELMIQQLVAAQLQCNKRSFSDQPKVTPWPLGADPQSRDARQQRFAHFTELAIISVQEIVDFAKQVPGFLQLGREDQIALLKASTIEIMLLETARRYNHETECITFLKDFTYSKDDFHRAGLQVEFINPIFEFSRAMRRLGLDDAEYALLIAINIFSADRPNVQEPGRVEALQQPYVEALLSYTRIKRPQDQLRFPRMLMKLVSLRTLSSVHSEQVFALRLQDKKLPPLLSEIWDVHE
Of the large screens only hits and unclear results are named; the others gave an inactive call (follow-up assays come after a bar, where shown); ! = not confirmed by another sample.

C=CCN(CC#CC(=C)C)Cc1ccccc1	none (no result: NF-kB neuron act, APP 5'UTR act)
c1cc(-c2cc3cc(N4CCOCC4)ccc3o2)cs1	hgDAF12 agonist 15 (no result: NF-kB neuron act, APP 5'UTR act) | hgDAF12 conf 14 | LXR ag 2 inactive
CC(C)CNC(=O)OCc1cn(Cc2ccc(Cl)cc2)nn1	none (no result: NF-kB neuron act, APP 5'UTR act)
CCN1Cc2nnn(CC3CCCCC3)c2-c2ccccc2S1(=O)=O	none (no result: NF-kB neuron act, APP 5'UTR act)
COc1cc(OC)c(OC)cc1/C=N/Nc1nc2ccccc2[nH]1	none (no result: NF-kB neuron act, APP 5'UTR act)
COc1ccc(NC(=O)CSc2nc(N)c3cc4c(nc3n2)CCCC4)cc1	hgDAF12 agonist 18 | hgDAF12 conf inactive | LXR ag 2 inactive
Oc1sc(C=Nc2ccc(F)cc2)c2ccccc12	none
Cc1cccc(/C=N/Nc2ccc3ccccc3n2)c1	none
CC(=O)NCCC(=O)Nc1nc2ccc(Oc3ccccc3)cc2s1	hgDAF12 agonist 21.0 (no result: NF-kB neuron act, APP 5'UTR act) | hgDAF12 conf 14.9 | LXR ag 2 inactive
Cc1nc(C)c(-c2csc(Nc3ccccn3)n2)s1	none (no result: NF-kB neuron act, APP 5'UTR act)
Cc1ccc(Nc2ncnc(N)n2)cc1	hgDAF12 agonist 19 | hgDAF12 conf inactive | LXR ag 2 inactive
COC(=O)[C@@]12CCCCC3=C1N(CCC3)C(=O)[C@H]2CC(=O)NCc1ccccc1	none (no result: NF-kB neuron act, APP 5'UTR act)
CO[C@H]([C@H](C)/C=C/N(C)C=O)[C@@H](C)C(=O)CC[C@H](C)[C@H](O)[C@H](C)[C@H]1OC(=O)/C=C/C(C)=C/C[C@H](O)C[C@@H]2C=CC[C@@H](C[C@H](OC)[C@@H](CO)[C@@H](OC)C[C@@H](OC)[C@@H]1C)O2	none (no result: NF-kB neuron act, APP 5'UTR act)
Cc1c(C(=O)N/N=C/c2ccccc2Cl)[nH][nH]c1=O	none (no result: NF-kB neuron act, APP 5'UTR act)
CCOc1ccc(-c2cnc3cccnn23)cc1	hgDAF12 agonist 15 (no result: NF-kB neuron act, APP 5'UTR act) | hgDAF12 conf 11 | LXR ag 2 inactive
c1ccn2cc(CSc3nnc4ccccn34)nc2c1	ssDAF12 agonist 1.1, hgDAF12 agonist 14 | hgDAF12 conf 14 | LXR ag 2 inactive
O=C1c2cccc3cccc(c23)C(=O)N1Cc1cccnc1	none (no result: NF-kB neuron act, APP 5'UTR act)
O=C1OCCC1Sc1nc2ccccc2[nH]1 (configuration not stated)	none
Nc1[nH]c(C(=O)c2ccccc2)c(-c2ccc(Cl)cc2Cl)c1C(=O)c1cccs1	none (no result: NF-kB neuron act, APP 5'UTR act)
COc1ccccc1OCC(=O)Nc1nc(C)c(C)s1	hgDAF12 agonist 13.7 (no result: NF-kB neuron act, APP 5'UTR act) | hgDAF12 conf 12.2 | LXR ag 2 inactive
CCN(CC)c1ccc(NC(=O)c2cc3c(C)nn(-c4ccccc4)c3s2)cc1	none (no result: NF-kB neuron act, APP 5'UTR act)
COC1=C[C@H](C(=O)N[C@H]2CCCC[C@@H]2NC(C)=O)[C@@]2(C)Cc3ccccc3[C@H]2CC1=O	none (no result: NF-kB neuron act, APP 5'UTR act)
O=C(NCc1ccccc1)C1(C(=O)C2CC2)CC(c2ccccc2C(F)(F)F)=NO1 (configuration not stated)	none (no result: NF-kB neuron act, APP 5'UTR act)
COc1ccc(C2=Nc3ccccc3N(C(=O)c3ccc4c(c3)OCO4)C2C(=O)Nc2c(C)cccc2C)cc1 (configuration not stated)	hgDAF12 agonist 14 (no result: NF-kB neuron act, APP 5'UTR act) | hgDAF12 conf inactive | LXR ag 2 inactive
CN(C)/C=N/c1nc(-c2ccc3ccccc3c2)cs1	hgDAF12 agonist 18 (no result: NF-kB neuron act, APP 5'UTR act) | hgDAF12 conf 12 | LXR ag 2 inactive
CN(C)C=NC(=O)c1cc(C(=O)c2ccc(C(C)(C)C)cc2)c[nH]1	hgDAF12 agonist 14.0, APP 5'UTR act 171.1 | hgDAF12 conf 15.6 | LXR ag 2 inactive
CN1Cc2nnn(Cc3ccccc3)c2-c2cc(N3CCCCC3)ccc2S1(=O)=O	none (no result: NF-kB neuron act, APP 5'UTR act)
COc1ccc(-n2c(SCC(=O)Nc3ccc(S(=O)(=O)Nc4nccs4)cc3)nnc2-c2ccco2)cc1	none (no result: NF-kB neuron act, APP 5'UTR act)
CCOc1cccc(C(=O)NC(=S)Nc2ccccc2)c1	hgDAF12 agonist 19 | hgDAF12 conf 16 | LXR ag 2 inactive
Cc1cc(C(=O)CSc2nnnn2C)c(C)n1-c1cccc(F)c1	NF-kB neuron act 4.8, hgDAF12 agonist 14 | hgDAF12 conf 15 | LXR ag 2 inactive
CCOC(=O)[C@]12CCCC=C1N(Cc1ccc(OC)cc1)C(=O)[C@@H]2CC(=O)NCc1ccc(OC)c(OC)c1	none (no result: NF-kB neuron act, APP 5'UTR act)
COc1ccc(/C=C/C(=O)NC2=NCCS2)c(OC)c1	hgDAF12 agonist 14.0 (no result: NF-kB neuron act, APP 5'UTR act) | hgDAF12 conf 14.6 | LXR ag 2 inactive
C=CCN1C(=O)[C@H](CC(=O)N2CCC(c3ccccc3)CC2)[C@@]2(C(=O)OCC)CCCC=C12	none (no result: NF-kB neuron act, APP 5'UTR act)
O=C(Nc1ccc(N2CCOCC2)cc1)c1nc2ccccc2s1	hgDAF12 agonist 18 (no result: NF-kB neuron act, APP 5'UTR act) | hgDAF12 conf 15 | LXR ag 2 inactive
COc1ccc(-c2nc(-c3ccc(Br)o3)no2)cc1	NF-kB neuron act 6.7, ssDAF12 agonist 1.3, hgDAF12 agonist 17 | hgDAF12 conf 16 | LXR ag 2 inactive
Cc1ccc2nc(-c3ccc(NC(=S)NC(=O)CC(C)C)cc3)sc2c1	none
CC(COc1cccc([N+](=O)[O-])c1)CN1CCC(C(O)(c2ccccc2)c2ccccc2)CC1 (configuration not stated)	none (no result: NF-kB neuron act, APP 5'UTR act)
COc1ccccc1Cc1c(-c2ccc(C)cc2)nc2ccc(C)cn12	hgDAF12 agonist 14 (no result: NF-kB neuron act, APP 5'UTR act) | hgDAF12 conf inactive | LXR ag 2 inactive
CCc1ccc2c(c1)[C@H]1OCC[C@H]1[C@@H](c1cccs1)N2	hgDAF12 agonist 14 | hgDAF12 conf 11 | LXR ag 2 inactive
Cc1ccc(NC(=O)N/C=C/c2ccco2)cc1C	none
Cc1ccc(C(=O)N2CCc3ccccc32)o1	ssDAF12 agonist 2.1, hgDAF12 agonist 15.5, APP 5'UTR act 158.6 | hgDAF12 conf 16.2 | LXR ag 2 inactive
CCCC(=O)N=C1SC2CS(=O)(=O)CC2N1c1ccc(-c2nc3ccc(C)cc3s2)cc1 (configuration not stated)	hcDAF-12 act 6.0, hgDAF12 agonist 18 | hgDAF12 conf inactive | LXR ag 2 inactive
COc1ccc(-c2nnc(SCC(=O)Nc3nncs3)o2)cc1	none
Cc1cc(NC(=O)CSc2nc3c(cc2C#N)CCC3)no1	hgDAF12 agonist 13 (no result: NF-kB neuron act, APP 5'UTR act) | hgDAF12 conf 15 | LXR ag 2 inactive
O=C(c1ccc(F)cc1Cl)N(Cc1ccccn1)CC1CCCO1 (configuration not stated)	hgDAF12 agonist 31.3 (no result: NF-kB neuron act, APP 5'UTR act) | hgDAF12 conf inactive | LXR ag 2 inactive
